In PubChem BioAssay (NCATS):
Inconclusive results are not listed. Activity calls are given as the source filed them. Unless noted, calls come from the whole dose curve; as a rule, active = well fitted curve in the direction sought with a large enough effect; inconclusive = small, poorly fitted or top-dose-only effect, or another doubt; inactive = no such curve, though single readings can be large; an effect the other way counts as inactive or inconclusive.

Legend:
[1] = qHTS to identify inhibitors of the type 1 interferon - major histocompatibility complex class I in skeletal muscle: primary screen against the NCATS Mechanism Interrogation Plate v5.0 (MIPE) Libary (AID 1347411);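 note: plate controls were vehicle for no effect and reference inhibitor for full effect; nearly all actives have a fitted effect of over 65% in size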
Procedure, shortened: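 IFN-beta-driven (4 ng/ml) HLA-B-HiBit expression in CRISPR-tagged C25cl48 myoblasts; compounds 11-pt, 1:3, max 46 uM, 24 hr exposure; lytic NanoLuc complementation luminescence.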

[2] = Primary qHTS for inhibitors of nuclear receptor binding SET domain protein 2 (NSD2) in an isogenic RCH-ACV NSD2 p.E1099K mutant (9B) (AID 1645876); note: nearly all actives have a fitted effect of over 70% in size; note: potency is the fitted concentration of half-maximal effect; for activity change, negative = viability loss: % is set by controls: 0 for no effect and ±100 for the full control effect
[3] = target: Glutathione peroxidase 1 (Homo sapiens) (UniProt P07203); assay: Primary qHTS Assay for Inhibitors of Recombinant Selenoprotein Glutathione Peroxidase 1 (GPX1) (AID 1845191); note: nearly all actives have a fitted effect of over 65% in size; note: potency is the fitted concentration of half-maximal effect; for activity, negative = inhibition: % is set by controls: 0 for no effect and ±100 for the full control effect
Glutathione peroxidase 1 (Homo sapiens), sequence (P07203 whole entry, looked up): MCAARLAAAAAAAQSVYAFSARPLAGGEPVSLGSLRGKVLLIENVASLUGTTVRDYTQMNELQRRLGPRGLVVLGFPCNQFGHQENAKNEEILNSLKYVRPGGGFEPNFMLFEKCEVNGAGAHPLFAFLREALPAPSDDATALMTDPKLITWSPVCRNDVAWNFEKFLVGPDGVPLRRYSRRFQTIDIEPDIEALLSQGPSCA
Procedure, shortened: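 NADPH consumption tracked by fluorescence at 340/450 nm between t=0 and t=15 min, room temperature. Final mix: 10 nM GPX1, 100 nM glutathione reductase, 1 mM GSH, 0.5 mM NADPH, 0.5 mM cumene hydroperoxide, 0.01% BSA; 30 min compound–enzyme preincubation.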

[4] = target: Phospholipid hydroperoxide glutathione peroxidase GPX4 (Homo sapiens) (UniProt P36969); assay: Primary qHTS Assay for Inhibitors of Recombinant Selenoprotein Glutathione Peroxidase 4 (GPX4) (AID 1845192); conditions: outcome: dose series up to 50 µM unless noted; note: nearly all actives have a fitted effect of over 65% in size; for activity change, negative = inhibition: series mostly up to about 50 µM; % is set by controls: 0 for no effect and ±100 for the full control effect
Phospholipid hydroperoxide glutathione peroxidase GPX4 (Homo sapiens), sequence (P36969 whole entry, looked up): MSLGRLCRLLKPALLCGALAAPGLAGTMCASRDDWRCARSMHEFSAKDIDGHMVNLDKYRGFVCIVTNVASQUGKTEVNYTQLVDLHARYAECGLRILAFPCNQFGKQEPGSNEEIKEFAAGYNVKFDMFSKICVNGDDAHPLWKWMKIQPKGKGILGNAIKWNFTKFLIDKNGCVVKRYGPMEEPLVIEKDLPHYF
Procedure, shortened: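 NADPH consumption followed by fluorescence at 340/450 nm, t=0 and after 15 min at room temperature. Reaction started with cumene hydroperoxide (0.5 mM final) after 30 min compound–GPX4 preincubation; final 200 nM GPX4, 100 nM GR, 1 mM GSH, 0.5 mM NADPH.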

[5] = qHTS drug screen for cell cycle checkpoint inhibitors in PARPi-resistant BRCA-mutant ovarian cancer cell lines. (AID 1963452; calls by dose curve); conditions: PEO1/OlaR viability, CellTiter-Glo luminescence, 96 h, stronger effect = lower value
Procedure, shortened: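 PEO1, PEO4 and PEO1/OlaR ovarian cancer cells, 600 per well, exposed 96 h at 37C to a dilution series. Viability read by CellTiter-Glo luminescence, normalized to DMSO and empty wells; activity summarized as Z-AUC.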

[6] = NCATS anti-infectives library activity on HEK293 viability as a counter-qHTS vs the C. elegans viability qHTS (AID 1745854);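 note: HEK293 cells exposed to compounds for 24 hr before the viability read; % is set by controls: 0 for no effect and ±100 for the full control effect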
Procedure, shortened: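 Compound titrations (final up to 41.7 uM) were incubated with HEK293 cells for 24 hr at 37C under 5% CO2. Viable cells were quantified with CellTiter-Glo after 10 min at ambient temperature.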

[7] = Primary qHTS for inhibitors of nuclear receptor binding SET domain protein 2 (NSD2) in an RCH-ACV wild type WT cells (2C) (AID 1645877); note: % is set by controls: 0 for no effect and ±100 for the full control effect; nearly all actives have a fitted effect of over 70% in size
[8] = NCATS anti-infectives library activity on the primary C. elegans qHTS viability assay (AID 1745855; calls by dose curve; note: potency is the fitted concentration of half-maximal effect)
Procedure, shortened: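 Titration-based screen in worms: eggs hatched overnight in M9, L1 larvae fed TOP10 capsules in S medium with compound, incubated 21 °C for 7 days; fluorescent objects gated by size and intensity at days 0, 3 and 7.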

[9] = measured here: PEO1 parental Z-AUC

With CCS(=O)(=O)N1CCC(C(C)n2c(C)c(C(=O)NCc3c(OC)cc(C)[nH]c3=O)c3ccccc32)CC1 (stereo not drawn) the Potency [1] was “inactive”, the Potency [2] was “inactive” and the Potency [3] was “inactive”. The Potency [4] was “inactive”, the Z-AUC [5] was 1.37 (inactive) and the Z-AUC [5, 9] was 0.975. The Z-AUC ([5]; measured here: PEO4 Z-AUC) was 0.959.

For COc1ccc(CNC(=O)c2cc(-c3cncc(Cl)c3)cnc2-c2ccccn2)nc1OC, the Potency [1] was “inactive”, the Potency [2] was “inactive” and the Potency [3] was “inactive”. For the same compound, the Z-AUC [5] was 0.765 (inactive), the Z-AUC [5, 9] was 0.872 and the Z-AUC ([5]; measured here: PEO4 Z-AUC) was 1.32.

With Fc1ccc(-c2csc3ncnc(NCc4ccc5c(c4)OCO5)c23)cc1 the Potency [1] was “inactive”, the Potency [2] was 8.33 µM (active) and the Potency [3] was “inactive”. For the same compound, the Potency [4] was “inactive”, the Z-AUC [5] was 0.367 (inactive) and the Z-AUC [5, 9] was 0.157. The Z-AUC ([5]; measured here: PEO4 Z-AUC) was 0.314.

For CCC(=O)O[C@]1(C(=O)CO)CC[C@H]2[C@@H]3CCC4=CC(=O)CC[C@]4(C)[C@H]3CC[C@@]21C, the Potency [1] was “inactive”, the Potency [2] was “inactive” and the Potency [4] was “inactive”. The Z-AUC [5] was 1.13 (inactive), the Z-AUC [5, 9] was 0.73 and the Z-AUC ([5]; measured here: PEO4 Z-AUC) was 1.13.

With CCOC(=N)c1nc2ccc3ncnc(Nc4cc(F)c(F)cc4Cl)c3c2s1 the Potency [1] was “inactive”, the Potency [2] was “inactive” and the Potency [3] was “inactive”. The Z-AUC [5] was -1.14 (inactive), the Z-AUC [5, 9] was -1.11 and the Z-AUC ([5]; measured here: PEO4 Z-AUC) was -1.07.

In the case of O=c1ncccn1[C@@H]1O[C@H](CO)[C@@H](O)[C@H]1O, the Potency [1] is reported as “inactive”, the Potency [2] is reported as “inactive” and the Potency [3] is reported as “inactive”. The Potency [4] was “inactive”, the Z-AUC [5] was -0.938 (inactive) and the Z-AUC [5, 9] was -0.911. It also gave a Z-AUC ([5]; measured here: PEO4 Z-AUC) of -1.39.

In the case of Cc1cc(Nc2cc(N)ncn2)c(=O)n2c1C(=O)NC21CCCCC1, the Potency [1] is reported as “inactive”, the Potency [2] is reported as 2.57 µM (active) and the Potency [6] is reported as “inactive”. The Potency [3] was “inactive”, the Z-AUC [5] was -0.649 (inactive) and the Z-AUC [5, 9] was 0.752. For the same compound, the Z-AUC ([5]; measured here: PEO4 Z-AUC) was 0.801.

With C=C1C[C@H]2C=Nc3cc(OCCCOc4cc5c(cc4OC)C(=O)N4CC(=C)C[C@H]4C=N5)c(OC)cc3C(=O)N2C1 the Potency [1] was “inactive”, the Potency [2] was “inactive” and the Potency [3] was “inactive”. The Z-AUC [5] was 1.4 (inactive), the Z-AUC [5, 9] was 0.729 and the Z-AUC ([5]; measured here: PEO4 Z-AUC) was 0.852.

In the case of O=C1NC(=O)/C(=C\c2ccc(-c3ccc(F)cc3)o2)S1, the Potency [1] is reported as “inactive”, the Potency [2] is reported as “inactive” and the Potency [3] is reported as “inactive”. For the same compound, the Z-AUC [5] was 0.0775 (inactive), the Z-AUC [5, 9] was 0.696 and the Z-AUC ([5]; measured here: PEO4 Z-AUC) was 0.899.

For CS(=O)(=O)c1ccc(-c2cnc(NCc3ccco3)n3cnnc23)cc1, the Potency [1] was “inactive”, the Potency [2] was “inactive” and the Potency [7] was “inactive”. For the same compound, the Z-AUC [5] was 1.04 (inactive), the Z-AUC [5, 9] was 0.794 and the Z-AUC ([5]; measured here: PEO4 Z-AUC) was 1.01.

With CN1C(=O)[C@@H](NC(=O)c2cc(Cc3ccccc3)on2)COc2ccccc21 the Potency [1] was “inactive”, the Potency [2] was “inactive” and the Potency [3] was “inactive”. For the same compound, the Potency [4] was “inactive”, the Z-AUC [5] was 0.979 (inactive) and the Z-AUC [5, 9] was 0.721. It also gave a Z-AUC ([5]; measured here: PEO4 Z-AUC) of 1.08.

With Nc1nc(N)c2nc(-c3cccc(Cl)c3)c(N)nc2n1 the Potency [1] was “inactive”, the Potency [2] was 1.05 µM (active) and the Potency [3] was 4.09 µM (active). The Z-AUC [5] was -0.747 (inactive), the Z-AUC [5, 9] was -0.162 and the Z-AUC ([5]; measured here: PEO4 Z-AUC) was -0.371.

For Cc1cc(O)cc2c1[C@]1(C)CC[C@H]3C(C)(C)CCC[C@]3(C)[C@H]1C2, the activity change, negative = inhibition [1] was -19.8% [at 5.1 µM] (inactive), the activity change, negative = viability loss [2] was -32.6% [at 4.96 µM] (inactive) and the activity, negative = inhibition [3] was -4.81% [at 4.49 µM] (inactive). The outcome [4] was “inactive [at 4.52 µM]”, the Z-AUC [5] was 1.24 (inactive) and the Z-AUC [5, 9] was 0.915. The Z-AUC ([5]; measured here: PEO4 Z-AUC) was 1.

With O=C(NCc1ccc(S(=O)(=O)c2cccc(C(F)(F)F)c2)cc1)c1cnc2[nH]ncc2c1 the Potency [1] was “inactive”, the Potency [2] was 0.0132 µM (active) and the Potency [3] was “inactive”. The Potency [4] was “inactive”, the Z-AUC [5] was -2.19 (inactive) and the Z-AUC [5, 9] was -2.73. It also gave a Z-AUC ([5]; measured here: PEO4 Z-AUC) of -2.28.

With CN(C)CCNC(=O)COc1c2cccc1Cc1cccc(c1OCC(=O)NCCN(C)C)Cc1cccc(c1OCC(=O)NCCN(C)C)Cc1cccc(c1OCC(=O)NCCN(C)C)C2 the activity change, negative = inhibition [1] was -36% [at 8.44 µM] (inactive), the activity change, negative = viability loss [2] was 4.69% [at 9.23 µM] (inactive) and the outcome [3] was “inactive [at 9.52 µM]”. The Z-AUC [5] was -0.309 (inactive), the Z-AUC [5, 9] was -0.716 and the Z-AUC ([5]; measured here: PEO4 Z-AUC) was -0.127.

For COc1ccc(C(=O)N2CCN(C(=O)/C=C/c3ccc(Br)cc3)CC2)cc1, the Potency [1] was “inactive”, the Potency [2] was “inactive” and the Potency [3] was “inactive”. For the same compound, the Potency [4] was “inactive”, the Z-AUC [5] was 1.19 (inactive) and the Z-AUC [5, 9] was 1.01. The Z-AUC ([5]; measured here: PEO4 Z-AUC) was 1.05.

In the case of CC(C)(O)CC[C@@H](O)[C@](C)(O)[C@H]1CC[C@@]2(O)C3=CC(=O)[C@@H]4C[C@@H](O)[C@@H](O)C[C@]4(C)[C@H]3CC[C@]12C, the Potency [1] is reported as “inactive”, the Potency [2] is reported as “inactive” and the Z-AUC [5] is reported as 0.631 (inactive). The Z-AUC [5, 9] was 0.684 and the Z-AUC ([5]; measured here: PEO4 Z-AUC) was 0.947.

In the case of COc1cc(OCc2cccc(-c3ccccc3)c2C)cc(OC)c1CN1CCCC[C@H]1C(=O)O, the Potency [1] is reported as “inactive”, the Potency [2] is reported as “inactive” and the Potency [3] is reported as “inactive”. The Potency [4] was “inactive”, the Z-AUC [5] was -0.024 (inactive) and the Z-AUC [5, 9] was -0.135. It also gave a Z-AUC ([5]; measured here: PEO4 Z-AUC) of -0.37.

For CC(C)NCCCn1c(Sc2cc(Cl)cc(Cl)c2)nc2c(N)ncnc21, the Potency [1] was “inactive”, the Potency [2] was 20.9 µM (active) and the Potency [3] was “inactive”. For the same compound, the Potency [4] was “inactive”, the Z-AUC [5] was -1.23 (inactive) and the Z-AUC [5, 9] was -0.363. For the same compound, the Z-AUC ([5]; measured here: PEO4 Z-AUC) was 0.533.

In the case of CC(=O)N1c2ccc(-c3ccc(C(=O)O)cc3)cc2[C@H](Nc2ccc(Cl)cc2)C[C@@H]1C, the Potency [1] is reported as “inactive”, the Potency [2] is reported as 0.0934 µM (active) and the Potency [6] is reported as “inactive”. For the same compound, the Potency [8] was 23 µM (active), the Potency [3] was “inactive” and the Z-AUC [5] was -0.689 (inactive). For the same compound, the Z-AUC [5, 9] was -0.385 and the Z-AUC ([5]; measured here: PEO4 Z-AUC) was -0.741.

For CCn1c(=O)c2c(nc(/C=C/c3ccc(OC)c(OC)c3)n2C)n(CC)c1=O, the Potency [1] was “inactive”, the Potency [2] was “inactive” and the Potency [3] was “inactive”. The Potency [4] was “inactive”, the Z-AUC [5] was 0.577 (inactive) and the Z-AUC [5, 9] was 0.401. The Z-AUC ([5]; measured here: PEO4 Z-AUC) was 0.882.
